Experimental data published in PubChem BioAssay.
Activity calls are given as the source filed them.

Assays:
[1] = binders of probe aFSTL3 on microarray, primary screen, stem cell growth factor project, biochemical, small-molecule microarray, fluorescence 635/667 (AID 1064); conditions: higher = more signal;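 also: measures binding of the biotinylated anti-FSTL3 antibody to printed compounds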
[2] = binders from COS7 lysate, DM2A8 probe, primary screen, torsin A project, cell lysate, small-molecule microarray, fluorescence 635/667 (AID 1065); conditions: higher = more signal, COS7 lysate expressing mutant human TOR1A
[3] = binders of probe aFGF2 on microarray, primary screen, stem cell growth factor project, biochemical, small-molecule microarray, fluorescence 635/667 (AID 1067); conditions: higher = more signal;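 also: measures binding of biotinylated aFGF2 protein to printed compounds on slides; z-score merges feature fluorescence and signal-to-noise across triplicate slides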
[4] = binders of probe aFGF10 on microarray, primary screen, stem cell growth factor project, biochemical, small-molecule microarray, fluorescence 635/667 (AID 1071); conditions: higher = more signal;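 also: score merges 667 nm spot intensity and signal to noise from triplicate slides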
[5] = target: Neurogenic locus notch homolog protein 2 (Homo sapiens) (UniProt Q04721); assay: Notch2 binders on small-molecule microarrays, primary screen, biochemical, small-molecule microarray, 635 nm fluorescence, stem cell growth factors (AID 1073); conditions: Notch2 binding, higher = more signal
Chain of Neurogenic locus notch homolog protein 2 (Homo sapiens) (Q04721 whole entry, looked up, canonical isoform): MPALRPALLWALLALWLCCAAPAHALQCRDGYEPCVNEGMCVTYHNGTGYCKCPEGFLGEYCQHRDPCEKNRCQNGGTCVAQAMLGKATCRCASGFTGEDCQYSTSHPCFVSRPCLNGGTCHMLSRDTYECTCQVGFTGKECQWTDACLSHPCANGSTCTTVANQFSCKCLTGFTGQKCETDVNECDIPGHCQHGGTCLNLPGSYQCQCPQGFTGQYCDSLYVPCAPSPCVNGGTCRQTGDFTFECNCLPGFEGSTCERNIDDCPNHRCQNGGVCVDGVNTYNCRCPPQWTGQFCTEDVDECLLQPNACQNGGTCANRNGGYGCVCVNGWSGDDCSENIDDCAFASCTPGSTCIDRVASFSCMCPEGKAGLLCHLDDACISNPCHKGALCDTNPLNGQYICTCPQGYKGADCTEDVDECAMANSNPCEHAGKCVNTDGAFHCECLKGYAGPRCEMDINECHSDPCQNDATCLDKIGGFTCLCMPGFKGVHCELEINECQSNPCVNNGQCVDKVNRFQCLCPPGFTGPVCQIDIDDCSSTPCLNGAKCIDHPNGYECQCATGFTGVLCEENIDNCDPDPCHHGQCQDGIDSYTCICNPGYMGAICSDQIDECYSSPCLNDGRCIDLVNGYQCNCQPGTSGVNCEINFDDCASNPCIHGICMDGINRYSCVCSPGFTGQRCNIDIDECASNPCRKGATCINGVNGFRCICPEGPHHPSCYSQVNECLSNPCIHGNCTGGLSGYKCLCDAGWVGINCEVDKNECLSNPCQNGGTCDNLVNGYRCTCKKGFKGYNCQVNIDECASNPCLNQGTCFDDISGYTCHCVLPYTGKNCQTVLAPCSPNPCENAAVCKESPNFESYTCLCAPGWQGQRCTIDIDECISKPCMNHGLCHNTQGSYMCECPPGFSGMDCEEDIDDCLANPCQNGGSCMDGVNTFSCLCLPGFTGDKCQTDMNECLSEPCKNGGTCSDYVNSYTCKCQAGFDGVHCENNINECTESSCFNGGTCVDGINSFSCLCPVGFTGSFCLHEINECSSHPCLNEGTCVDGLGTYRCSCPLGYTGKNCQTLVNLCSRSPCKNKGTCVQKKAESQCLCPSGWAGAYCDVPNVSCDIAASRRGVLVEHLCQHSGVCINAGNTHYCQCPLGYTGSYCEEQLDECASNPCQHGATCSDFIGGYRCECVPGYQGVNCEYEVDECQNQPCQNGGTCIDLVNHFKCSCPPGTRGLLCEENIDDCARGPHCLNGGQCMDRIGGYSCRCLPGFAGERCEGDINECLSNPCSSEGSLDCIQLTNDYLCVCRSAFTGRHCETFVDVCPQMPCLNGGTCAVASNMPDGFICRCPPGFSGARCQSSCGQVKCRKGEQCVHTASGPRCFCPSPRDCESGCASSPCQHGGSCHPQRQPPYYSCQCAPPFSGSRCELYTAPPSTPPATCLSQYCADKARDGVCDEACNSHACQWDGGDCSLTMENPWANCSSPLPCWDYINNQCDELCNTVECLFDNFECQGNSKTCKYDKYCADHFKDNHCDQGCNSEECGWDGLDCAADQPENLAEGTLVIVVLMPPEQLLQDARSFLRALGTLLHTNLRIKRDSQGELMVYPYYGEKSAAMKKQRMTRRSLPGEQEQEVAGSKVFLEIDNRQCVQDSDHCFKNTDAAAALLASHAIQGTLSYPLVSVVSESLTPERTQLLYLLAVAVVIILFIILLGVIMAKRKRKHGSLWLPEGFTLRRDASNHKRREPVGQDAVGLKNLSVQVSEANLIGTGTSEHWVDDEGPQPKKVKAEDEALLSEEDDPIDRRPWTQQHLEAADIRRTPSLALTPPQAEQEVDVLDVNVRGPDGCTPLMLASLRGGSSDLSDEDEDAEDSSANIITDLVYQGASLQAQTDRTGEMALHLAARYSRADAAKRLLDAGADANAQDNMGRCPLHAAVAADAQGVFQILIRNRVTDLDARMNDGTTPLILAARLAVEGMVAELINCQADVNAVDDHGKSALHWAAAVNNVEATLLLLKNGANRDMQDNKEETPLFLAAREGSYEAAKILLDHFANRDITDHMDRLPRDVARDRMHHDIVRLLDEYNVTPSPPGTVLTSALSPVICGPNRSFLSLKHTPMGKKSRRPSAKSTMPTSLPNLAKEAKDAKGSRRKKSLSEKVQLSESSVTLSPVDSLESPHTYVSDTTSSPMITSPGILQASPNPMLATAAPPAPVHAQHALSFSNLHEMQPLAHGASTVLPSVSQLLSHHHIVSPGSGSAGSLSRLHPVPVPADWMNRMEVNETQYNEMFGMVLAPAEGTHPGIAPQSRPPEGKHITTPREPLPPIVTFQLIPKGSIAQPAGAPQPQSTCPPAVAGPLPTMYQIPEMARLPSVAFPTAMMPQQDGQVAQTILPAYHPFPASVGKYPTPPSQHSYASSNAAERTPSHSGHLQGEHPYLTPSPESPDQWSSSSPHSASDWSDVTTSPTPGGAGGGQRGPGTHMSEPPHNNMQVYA

[6] = target: Pro-neuregulin-1, membrane-bound isoform (Homo sapiens) (UniProt Q02297); assay: NRG1 binders on small-molecule microarrays, primary screen, psychiatric disease protein project, biochemical, small-molecule microarray, fluorescence 635/667 (AID 1075); conditions: NRG1 binding, 635 nm fluorescence, higher = more signal;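 also: score combines 667 nm spot fluorescence with signal to noise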
Chain of Pro-neuregulin-1, membrane-bound isoform (Homo sapiens) (Q02297 whole entry, looked up, the tested form may be a part, canonical isoform): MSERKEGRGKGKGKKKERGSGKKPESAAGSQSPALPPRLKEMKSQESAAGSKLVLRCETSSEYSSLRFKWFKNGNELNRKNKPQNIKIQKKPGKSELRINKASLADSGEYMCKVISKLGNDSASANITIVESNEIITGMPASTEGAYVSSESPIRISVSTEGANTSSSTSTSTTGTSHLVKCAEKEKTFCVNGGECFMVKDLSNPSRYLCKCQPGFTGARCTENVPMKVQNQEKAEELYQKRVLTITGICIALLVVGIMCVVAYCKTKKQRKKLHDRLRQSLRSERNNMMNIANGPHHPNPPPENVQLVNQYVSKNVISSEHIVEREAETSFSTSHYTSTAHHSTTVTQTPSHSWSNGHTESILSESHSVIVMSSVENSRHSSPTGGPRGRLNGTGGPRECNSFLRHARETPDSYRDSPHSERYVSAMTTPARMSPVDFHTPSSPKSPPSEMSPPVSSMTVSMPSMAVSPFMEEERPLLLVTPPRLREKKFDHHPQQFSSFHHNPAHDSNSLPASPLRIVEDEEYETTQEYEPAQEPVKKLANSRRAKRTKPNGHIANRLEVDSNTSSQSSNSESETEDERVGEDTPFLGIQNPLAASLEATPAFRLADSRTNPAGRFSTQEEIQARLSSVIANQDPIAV

[7] = system: Neuregulin-1 EGF-like domain; assay: binders of neuregulin-1 EGF-like domain, primary screen, biochemical, small-molecule microarray, 635 nm fluorescence (AID 1081); conditions: small-molecule microarray binding, higher = more signal;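 also: binding of the protein to compounds printed on small-molecule microarray slides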
[8] = FRG1 promoter luciferase signal modulators, primary screen, FRG1 inhibition for FSHD, cell-based, C2C12 myotubes, firefly/Renilla luciferase, luminescence (AID 1084); conditions: higher = more signal, called active from +8 up or from −8 down
[9] = binders of probe aFST on microarray, primary screen, stem cell growth factor project, biochemical, small-molecule microarray, fluorescence 635/667 (AID 1086); conditions: higher = more signal;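 also: score merges 667 nm fluorescence with signal-to-noise of each printed compound spot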
[10] = binders of probe aHhip on microarray, primary screen, stem cell growth factor project, biochemical, small-molecule microarray, fluorescence 635/667 (AID 1087); conditions: higher = more signal;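 also: score merges spot fluorescence at 667nm with spot signal to noise ratio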
[11] = system: PRMT1 (protein arginine N-methyltransferase 1); assay: PRMT1 binders on small-molecule microarrays, primary screen, biochemical, small-molecule microarray, 635 nm fluorescence (AID 1088); conditions: small-molecule microarray binding, higher = more signal;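 also: binding of Prmt1 protein to compounds spotted on small-molecule microarray slides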
[12] = yeast growth modulation, basal conditions, primary screen, YJM789 clinical isolate, OD600, 24 h (AID 1089);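 also: growth of clinical yeast isolate S. cerevisiae YJM 789 seeded 1000 cells per well; test concentration not given here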; conditions: S. cerevisiae YJM789 growth, higher = more signal, called active from +8 up or from −8 down
[13] = fission yeast growth modulation, primary screen, strain 972, OD600, 24 h, no modulator (AID 1090);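 also: basal condition with compound alone and no growth modifier present; test concentration not given here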; conditions: S. pombe 972 growth, higher = more signal, called active from +8 up or from −8 down
[14] = S. cerevisiae growth modulation with rapamycin, primary screen, strain BY4716, OD600, 96 h (AID 1091); conditions: higher = more signal, called active from +8 up or from −8 down; also: test concentration not given here
[15] = target: Torsin-1A-interacting protein 2 (Homo sapiens) (UniProt Q8NFQ8); assay: LULL1 binders on small-molecule microarray, primary screen, cell lysate, human LULL1 lysate, 635/667 nm fluorescence (AID 1092); conditions: hLULL1 lysate binding, 635 nm fluorescence, higher = more signal;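 also: probe is lysate of COS7 cells overexpressing human LULL1; score merges per-feature 667 nm fluorescence with signal-to-noise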
Chain of Torsin-1A-interacting protein 2 (Homo sapiens) (Q8NFQ8 whole entry, looked up): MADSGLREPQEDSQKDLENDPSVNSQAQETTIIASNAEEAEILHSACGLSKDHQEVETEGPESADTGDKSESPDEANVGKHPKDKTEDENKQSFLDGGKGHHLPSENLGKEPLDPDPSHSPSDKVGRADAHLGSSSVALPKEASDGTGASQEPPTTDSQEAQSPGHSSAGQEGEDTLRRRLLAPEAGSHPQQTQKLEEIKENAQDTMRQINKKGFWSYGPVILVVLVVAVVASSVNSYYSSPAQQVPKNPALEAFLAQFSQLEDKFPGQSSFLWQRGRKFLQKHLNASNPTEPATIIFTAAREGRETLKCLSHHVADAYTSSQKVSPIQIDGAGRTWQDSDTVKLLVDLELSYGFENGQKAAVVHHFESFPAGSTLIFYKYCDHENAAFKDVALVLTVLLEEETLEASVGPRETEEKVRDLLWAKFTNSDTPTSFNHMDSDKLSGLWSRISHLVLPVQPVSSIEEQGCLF

[16] = E. coli growth modulation, two-sided OD650, primary screen, E. coli filamentation project, strain DRC41, 24 h (AID 1093); conditions: OD650, 24 h, higher = more signal, called active from +8 up or from −8 down;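 also: MC1000 strain lacking acrAB efflux and sulA so SOS filamentation is blocked; test concentration not given here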
[17] = small-molecule microarray binders of probe aLefty2, primary screen, biochemical, biotinylated probe, 635/667 nm fluorescence (AID 1094); conditions: higher = more signal;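 also: score merges spot fluorescence near 667 nm with spot signal-to-noise ratio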
[18] = system: Noggin (protein binding on small-molecule microarray); assay: Noggin binders on small-molecule microarray, primary screen, biochemical, 635/667 nm fluorescence (AID 1095); conditions: 635 nm fluorescence, higher = more signal;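 also: score merges 667 nm feature fluorescence with signal to noise over triplicate slides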
[19] = target: Neurogenic locus notch homolog protein 3 (Homo sapiens) (UniProt Q9UM47); assay: NOTCH3 binders on small-molecule microarray, primary screen, biochemical, 635/667 nm fluorescence (AID 1096); conditions: NOTCH3 binding, 635 nm fluorescence, higher = more signal
[20] = small-molecule microarray binders of probe aEGFR, primary screen, biochemical, biotinylated probe, 635/667 nm fluorescence (AID 1097); conditions: higher = more signal;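 also: probe is a biotinylated anti-EGFR antibody binding compounds printed on slides; score combines fluorescence near 667 nm and signal to noise of each spot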

| Compound | composite z-score [1] | composite z-score [2] | composite z-score [3] | composite z-score [4] | composite z-score [5] | composite z-score [6] | composite z-score [7] | z-score [8] | composite z-score [9] | composite z-score [10] | composite z-score [11] | z-score [12] | z-score [13] | z-score [14] | composite z-score [15] | z-score [16] | composite z-score [17] | composite z-score [18] | composite z-score [19] | composite z-score [20] |
| --- | --- | --- | --- | --- | --- | --- | --- | --- | --- | --- | --- | --- | --- | --- | --- | --- | --- | --- | --- | --- |
| CC(C)(C)OC(=O)CC[C@]1(C(=O)NCc2ccccc2)N=C(c2ccc(OCCCO)cc2)O[C@H]1c1ccccc1N=[N+]=[N-] | 1.4 | 1.11 | 0.231 | 0.907 | 1.65 | 1.91 | 1.26 | 1.14 (inactive) | 1.62 | -0.248 | 1.55 | -0.182 (inactive) | -0.654 (inactive) | 2.97 (inactive) | 3.41 | 0.876 (inactive) | 0.782 | 1.69 | 1.02 | 0.593 |
| CC(C)C[C@@H]1NC(=O)[C@@]23C(=O)N[C@@H](Cc4ccccc4)C2[C@H](C)[C@@]2(C)O[C@H]2C3/C=C/C/C=C\CNC(=O)[C@H](Cc2ccccc2)NC1=O (stereo not given in full) | -0.215 | -0.215 | -0.101 | -0.0045 | 0.245 | 0.974 | 0.897 | 0.259 (inactive) | 0.0017 | 0.03 | 0.911 | -0.664 (inactive) | -19.9 (active) | -0.602 (inactive) | 0.574 | 2.08 (inactive) | -0.202 | 0.404 | 0.414 | -0.0671 |
| CCOC(=O)C[C@H]1[C@H](OC(=O)c2cc3ccccc3oc2=O)[C@@H](NC(=O)c2ccccc2)c2cc(OCCCO)ccc2N1C(=O)Cc1ccc(OC)cc1 | -0.297 | 0.682 | -0.038 | 0.575 | 0.81 | 0.147 | -0.1 | -0.265 (inactive) | 0.514 | 0.0302 | -0.0867 | -0.196 (inactive) | -1.08 (inactive) | -0.846 (inactive) | 0.239 | 2.9 (inactive) | -0.0069 | 0.908 | 0.665 | -0.113 |
| COC(=O)C(CC#Cc1ccc2c(c1)[C@]1(C(=O)N2)[C@H](c2ccccc2OCCO)N2[C@H](c3ccccc3)[C@H](c3ccccc3)OC(=O)[C@H]2[C@@H]1C(=O)N1CCCCCCC1)C(=O)OC | 4 | 2.62 | 0.984 | 1.28 | 1.54 | 2.17 | 0.982 | 0.62 (inactive) | 3.71 | 2.52 | 1.53 | 0.349 (inactive) | 0.958 (inactive) | 1.06 (inactive) | 4.89 | 1.83 (inactive) | 1.93 | 2.02 | 1.09 | 1.44 |
| COCCOC(=O)N1C(=O)[C@@]2(c3cc(C#CCNC(N)=O)ccc31)[C@H](c1ccccc1OCCO)N1[C@H](c3ccccc3)[C@H](c3ccccc3)OC(=O)[C@H]1[C@@H]2C(=O)Nc1nc2ccccc2s1 | 0.171 | 1.05 | -0.0893 | 0.158 | 0.931 | 0.582 | 0.627 | 1.18 (inactive) | 0.986 | 0.0623 | 1.28 | 0.314 (inactive) | -0.364 (inactive) | 1.99 (inactive) | 1.58 | 2.67 (inactive) | 0.136 | 0.345 | 0.799 | -0.0732 |
| COc1ccc(C#Cc2ccc3c(c2)[C@]2(C(=O)N3)[C@H](c3ccc(O)cc3)N3[C@H](c4ccccc4)[C@H](c4ccccc4)OC(=O)[C@H]3[C@@H]2C(=O)N2CCN(c3ncccn3)CC2)cc1 | 0.286 | 1.31 | -0.0625 | 0.0869 | 1.19 | 1.64 | 0.892 | -0.36 (inactive) | 0.252 | 0.186 | 1.18 | 0.478 (inactive) | -1.84 (inactive) | 2.15 (inactive) | 2.01 | 1.99 (inactive) | 0.0708 | -0.0098 | 0.536 | -0.0854 |
| C=C(/C(=C/C[C@H](OC(C)=O)c1cccc(OCCO)c1)c1cc(C(=O)OC)ccc1OC)C(C)C | 0.037 | 0.0106 | -0.128 | 0.437 | -1.02 | 1.04 | 0.274 | -0.698 (inactive) | -0.24 | 0.0623 | 0.359 | 0.0359 (inactive) | -1.37 (inactive) | -0.954 (inactive) | 0.41 | 1.73 (inactive) | -0.189 | -0.0168 | -0.609 | -0.191 |
| COc1c(C)cc(-c2cc3c(c(CCc4ccccc4)n2)[Si](C(C)C)(C(C)C)OC3)cc1C | -0.496 | 1.49 | -0.125 | 0.358 | 0.364 | -0.355 | 0.578 | -0.14 (inactive) | 0.287 | -0.0346 | 1.42 | -0.819 (inactive) | -1.57 (inactive) | -0.618 (inactive) | 0.778 | 2.29 (inactive) | -0.0866 | 0.288 | 0.34 | 0.0068 |
| O=C(NCc1ccccc1)[C@@H]1c2ccccc2C(=O)N(Cc2ccccc2Cl)[C@H]1c1ccc(CO)cc1 | 0.389 | 0.658 | 0.0139 | 0.124 | 1.21 | 0.887 | 1.25 | -2.93 (inactive) | 0.893 | 0.0623 | 1.41 | -0.21 (inactive) | -1.82 (inactive) | -1.49 (inactive) | 2.69 | 2.1 (inactive) | 0.054 | 1.17 | 1.05 | 0.103 |
| COCCOC(=O)N1C(=O)[C@@]2(c3cc(C#CCCO)ccc31)[C@H](c1ccccc1OCCO)N1[C@H](c3ccccc3)[C@H](c3ccccc3)OC(=O)[C@H]1[C@@H]2C(=O)NC[C@H](O)c1ccccc1 | -0.138 | 2.15 | -0.105 | 0.365 | 0.3 | 1.12 | 1.06 | -2.36 (inactive) | 0.555 | 0.0623 | 1.56 | -0.524 (inactive) | -1.14 (inactive) | 2.23 (inactive) | 1.29 | 3.51 (inactive) | -0.0898 | 1.71 | 0.99 | 0.0533 |
